The nature of test [1]: Cell Viability - N2a (AID 540).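 Note: plate controls were DMSO alone for no effect and tamoxifen control for full effect; nearly all actives have a fitted effect of over 45% in size.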 Conditions: N2a mouse neuroblastoma cell viability; activity change, negative = cytotoxicity: at 92.2 µM (top of the series). The essentials:
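Mouse neuroblastoma N2a cells, 1500/well, exposed to compounds 40 h at 37 °C in complete medium. Viability measured as cellular ATP by CellTiter-Glo luminescence; AC50 from Hill fits of concentration-response.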

Test [2] is described as follows: Cell Viability - SH-SY5Y (AID 544).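 Note: 0% = DMSO alone and -100% = 100 µM tamoxifen; nearly all actives have a fitted effect of over 55% in size.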 The settings on record: SH-SY5Y neuroblastoma cell viability; viability change, negative = cytotoxic: at 92.2 µM (top of the series). A digest of the protocol:
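SH-SY5Y human neuroblastoma cells (1500/well) incubated 5 h, then compound-treated 40 h at 37 °C in complete medium. Viability read as intracellular ATP by CellTiter-Glo luminescence after 20 min; AC50 from Hill-equation fits of qHTS concentration-response.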

A short description of test [3]: Cell Viability - Renal Proximal Tubule (AID 545).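 Note: 0% = DMSO only and -100% = 100 µM tamoxifen; nearly all actives have a fitted effect of over 40% in size.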 The essentials: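 Viability taken as intracellular ATP (CellTiter-Glo luminescence) after 40 hr, 37 °C compound treatment of primary proximal tubule cells from rat kidney, 1000 cells/well; Hill-equation fits of qHTS concentration-response data gave AC50.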
The target of test [4] is Cytochrome P450 3A4 (Homo sapiens) (UniProt P08684). The test can be described thus: qHTS Assay for Inhibitors and Substrates of Cytochrome P450 3A4 (AID 884). Note: nearly all actives have a fitted effect of over 50% in size. Note: potency is the fitted concentration of half-maximal effect. A digest of the protocol: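 20 nM human CYP3A4 with 25 uM Luciferin-PPXE (at KM) in 200 mM KPO4, preincubated 10 min with compound; NADPH regeneration started a 60 min RT reaction. Luciferin detected by luminescence, normalized to 57 uM ketoconazole as full inhibition.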
Sequence of Cytochrome P450 3A4 (Homo sapiens) (P08684 whole entry, looked up): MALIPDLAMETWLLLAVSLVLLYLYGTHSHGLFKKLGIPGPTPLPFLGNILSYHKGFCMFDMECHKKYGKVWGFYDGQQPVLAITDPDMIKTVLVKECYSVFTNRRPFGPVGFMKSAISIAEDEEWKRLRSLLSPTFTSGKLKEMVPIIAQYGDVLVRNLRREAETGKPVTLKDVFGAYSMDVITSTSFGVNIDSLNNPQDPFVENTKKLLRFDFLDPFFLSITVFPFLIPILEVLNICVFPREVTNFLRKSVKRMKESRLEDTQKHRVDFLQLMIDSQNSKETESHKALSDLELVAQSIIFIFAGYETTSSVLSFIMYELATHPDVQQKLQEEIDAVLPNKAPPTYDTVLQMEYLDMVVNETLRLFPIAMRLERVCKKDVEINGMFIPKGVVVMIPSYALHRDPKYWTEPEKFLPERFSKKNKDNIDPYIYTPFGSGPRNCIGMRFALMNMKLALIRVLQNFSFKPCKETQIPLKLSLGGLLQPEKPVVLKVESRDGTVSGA
(In general: In qHTS, concentration-response curves come from the screen itself.)

Test [5] can be described thus: Cell Viability - LYMP2-001 (AID 921).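 Note: 0% = DMSO only and full inhibition = tetraoctylammonium bromide control wells; nearly all actives have a fitted effect of over 70% in size.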 A digest of the protocol:
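Cellular ATP loss read by luciferase luminescence after 24 h compound exposure at 37 C in complete medium. LYMP2-001 lymphoblastoid cells, 2500/well; qHTS concentration-response data fitted with Hill equation for AC50.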

Test [6] can be described thus: Cell Viability - LYMP2-003 (AID 965).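 Note: cells exposed to compounds for 24 h before reading; 0% = DMSO only and full effect = 92 µM tetraoctylammonium bromide; nearly all actives have a fitted effect of over 50% in size.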 The essentials: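 CellTiter-Glo luminescence quantified ATP loss after 24 h compound treatment of LYMP2-003 lymphoblastoid cells at 37 C. Titration series were fitted with the standard Hill equation to give AC50.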
Test [7] can be described thus: Cell Viability - LYMP2-015 (AID 971).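 Note: 0% = DMSO only and full effect = 92 µM tetraoctylammonium bromide; nearly all actives have a fitted effect of over 55% in size.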 A digest of the protocol: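 LYMP2-015 human lymphoblastoid cells (2500/well) in complete medium, compound-treated 24 h at 37 C; viability read as cellular ATP by CellTiter-Glo luminescence after 30 min at room temperature. AC50 from Hill-equation fits of qHTS concentration-response data.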
A short description of test [8]: Cell Viability - LYMP2-019 (AID 973).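 Note: 0% = DMSO alone and full effect = 92 µM tetraoctylammonium bromide; nearly all actives have a fitted effect of over 55% in size.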 A digest of the protocol: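 Human lymphoblastoid LYMP2-019 cells (2500/well) preincubated 5 h at 37 C, then treated 24 h at 37 C in complete medium. Viability by CellTiter-Glo ATP luminescence after 30 min at room temperature; AC50 from Hill fits.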
Test [9] can be described thus: Cell Viability - LYMP2-002 (AID 977).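 Note: plate controls were DMSO only for no effect and 92 µM tetraoctylammonium bromide for full effect.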 The essentials:
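Luminescent ATP readout (CellTiter-Glo, 30 min room temperature) after 24 h compound exposure at 37 C of a human lymphoblastoid line, 2500 cells/well. AC50 values derived by standard Hill fitting of qHTS concentration-response data.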

A short description of test [10]: Cell Viability - LYMP2-008 (AID 980). Note: % is set by controls: 0 for no effect and ±100 for the full control effect; nearly all actives have a fitted effect of over 60% in size. The essentials:
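LYMP2-008 lymphoblastoid cells (2500/well) plated 5 h, then treated 24 h at 37 C in complete medium. Viability read as intracellular ATP by CellTiter-Glo luminescence after 30 min at room temperature; AC50 from Hill fits.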

A short description of test [11]: Cell Viability - LYMP2-010 (AID 981). Note: % is set by controls: 0 for no effect and ±100 for the full control effect; nearly all actives have a fitted effect of over 55% in size. A digest of the protocol: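 Human lymphoblastoid LYMP2-010 cells (2500/well) treated 24 h at 37 C in complete medium; viability read as intracellular ATP by CellTiter-Glo luminescence. AC50 from Hill fits of concentration-response data; tetraoctylammonium bromide positive control.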
Test [12] is described as follows: Cell Viability - LYMP2-012 (AID 982).
Test [13] in a line: Cell Viability - LYMP2-020 (AID 986). A digest of the protocol: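 Human lymphoblastoid LYMP2-020 cells (2500/well) preincubated 5 h at 37 C, then treated 24 h at 37 C. Viability measured as intracellular ATP by CellTiter-Glo luminescence after 30 min at room temperature; AC50 from Hill fits.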
Test [14] in a line: Cell Viability - LYMP2-022 (AID 987). A digest of the protocol:
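LYMP2-022 lymphoblastoid cells (2500/well, complete medium) were treated with compounds for 24 hours at 37 C; intracellular ATP was then read by CellTiter-Glo luminescence after 30 min at room temperature. AC50 values were derived from Hill-equation fits.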

Test [15] is described as follows: Cell Viability - LYMP1-002 - Assay at 40 hr (AID 994).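 Note: 0% = DMSO only and full inhibition = 92 µM tetraoctylammonium bromide; nearly all actives have a fitted effect of over 60% in size.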 The essentials:
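LYMP1-002 human lymphoblastoid cells (2500/well, complete medium) were treated with compounds for 40 hr at 37 C. Intracellular ATP was measured by CellTiter-Glo luminescence, and AC50 values came from Hill-equation fits of concentration-response data; tetraoctylammonium bromide was the positive control.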

The nature of test [16]: qHTS assay for small molecule agonists of retinoid X receptor alpha signaling (AID 588544). Conditions: HEK293T RXRa-UAS-bla, beta-lactamase reporter, 18 h; 530 nm emission.
Test [17] in a line: qHTS assay for small molecule antagonists of retinoid X receptor alpha signaling (AID 588546; active = well fitted inhibition curve with a large enough effect in the signal ratio, with a control signal flat, not every such curve was filed as active; the % refers to the signal ratio;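 note: cells stimulated with 9-cis-retinoic acid as agonist; % is set by controls: 0 for no effect and ±100 for the full control effect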). The settings on record: HEK293T RXRa-UAS-bla, beta-lactamase ratio, antagonist mode; measured here: W530 green channel, cytotoxicity proxy. The essentials:
(§1)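 Beta-lactamase reporter inhibition, read as CCF4 fluorescence ratio (ex 405, em 460/530 nm) after 2 h at RT. HEK293T UAS-bla cells, 2500/well, were stimulated with 9-cis-RA at 500 or 100 nM final alongside test compound for 18 h at 37 C.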

Test [18] concerns the target Retinoic acid receptor RXR-alpha (Homo sapiens) (UniProt P19793). The description is as above. The settings on record: HEK293T RXRa-UAS-bla, beta-lactamase ratio, antagonist mode. The essentials: as §1
In test [19] the target is Tumor necrosis factor (Homo sapiens) (UniProt P01375). The test can be described thus: qHTS assay to identify small molecules that stimulate Tumor Necrosis Factor-alpha (TNF-alpha) secretion (AID 651757; active = well fitted curve in the direction sought with a large enough effect in the signal ratio; the % refers to the signal ratio; note: 0% is about no effect). The essentials:
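THP-1 cells (3000/well) exposed to compounds 17 hrs at 37 C. Secreted TNF-alpha detected by HTRF with cryptate- and XL665-labeled anti-TNF-alpha antibodies after 3 hr at room temperature.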

The nature of test [20]: qHTS assay for small molecule antagonists of the retinoid-related orphan receptor gamma (ROR-gamma) signaling pathway - cell viability counter screen (AID 720652; active = well fitted curve in the direction sought with a large enough effect in the repeat runs; an effect the other way counts as inactive or inconclusive;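 note: CHO reporter cells with doxycycline-induced ROR-gamma expression; compound exposure lasted 16 hr before ATP read; % is set by controls: 0 for no effect and ±100 for the full control effect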). A digest of the protocol: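 CHO cells carrying TET-inducible ROR and RORE-luciferase reporter, plated 5 hr, then dosed with compound plus doxycycline. After 16 hr at 37 C, viability read as intracellular ATP by CellTiter-Glo luminescence.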

The source of these data is PubChem BioAssay (NCATS).

Where “and” joins values, the source holds several entries; their conditions need not be identical. Equal entries are not always repeated. Results filed as inconclusive are left out. Calls of active or inactive are those of the source. Unless noted, calls come from the whole dose curve; as a rule, active = well fitted curve in the direction sought with a large enough effect; inconclusive = small, poorly fitted or top-dose-only effect, or another doubt; inactive = no such curve, though single readings can be large; an effect the other way counts as inactive or inconclusive.

Sequence of Retinoic acid receptor RXR-alpha (Homo sapiens) (P19793 whole entry, looked up): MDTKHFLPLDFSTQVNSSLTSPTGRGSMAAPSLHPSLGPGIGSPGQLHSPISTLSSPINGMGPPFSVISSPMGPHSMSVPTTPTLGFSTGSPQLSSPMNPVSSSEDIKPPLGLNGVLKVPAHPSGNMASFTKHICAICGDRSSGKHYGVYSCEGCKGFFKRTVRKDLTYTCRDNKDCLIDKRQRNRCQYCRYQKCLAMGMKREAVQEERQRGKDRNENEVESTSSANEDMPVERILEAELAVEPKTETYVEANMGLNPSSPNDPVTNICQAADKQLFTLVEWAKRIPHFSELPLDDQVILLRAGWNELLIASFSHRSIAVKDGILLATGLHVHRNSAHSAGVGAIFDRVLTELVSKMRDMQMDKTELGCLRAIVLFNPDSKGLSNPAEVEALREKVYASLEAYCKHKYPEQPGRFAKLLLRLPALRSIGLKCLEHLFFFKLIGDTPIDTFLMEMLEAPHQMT
Sequence of Tumor necrosis factor (Homo sapiens) (P01375 whole entry, looked up): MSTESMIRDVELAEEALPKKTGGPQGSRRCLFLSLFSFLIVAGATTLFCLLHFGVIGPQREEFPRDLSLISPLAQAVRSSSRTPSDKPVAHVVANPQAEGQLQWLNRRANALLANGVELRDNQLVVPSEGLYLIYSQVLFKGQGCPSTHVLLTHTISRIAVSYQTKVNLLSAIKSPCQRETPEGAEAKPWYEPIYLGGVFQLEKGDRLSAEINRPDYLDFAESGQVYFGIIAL

As for `CN(C)C(=O)Nc1ccc(Cl)cc1`, the Potency result in test [1], in test [2], in test [4], in test [5], in [6] and in test [7] was “inactive” in each case. Further, the Potency result in [8], in test [9], in [10], in [11], in [12] and in [13] was “inactive” throughout. For the same molecule, the Potency result in test [14], in [15] and in test [20] was “inactive” throughout. Further, the molecule was classed as inactive in test [3] and in test [19]. For the same molecule, the max response was -9.88% and -12.4% in test [16]; -7.13% and -6.88% in test [17]; -0.754% (inactive) and 1.84% (inactive) in test [18].

For `[O-][Cl+2]([O-])O`, the Potency entry in test [1], in test [2], in test [4], in test [5], in [6] and in test [7] was “inactive” each time. The Potency result in test [8], in [9], in test [10], in test [11], in [12] and in [13] was “inactive” each time. Further, the Potency result in test [14], in test [15] and in [20] was “inactive” in each case. Besides, the call in test [3] and in test [19] was inactive. The max response in test [16] was 6.62%; in test [17] it was -3.35%; in [18] it was -4.77% (inactive).

In the case of `CC(C)OC(=O)Cc1ccccc1`, the Potency entry in test [1], in test [2], in test [4], in test [5], in [6] and in test [7] was “inactive” throughout. For the same molecule, the Potency result in test [8], in test [9], in [10], in [11], in test [12] and in test [13] was “inactive” each time. For the same molecule, the Potency result in test [14], in [15] and in test [20] was “inactive” in each case. The molecule was called inactive in test [3] and in test [19]. In addition, the max response in test [16] was 1.88%; in [17] it was -2.88%; in test [18], 8.61% (inactive).

`N#CCc1ccccc1`: the Potency result in test [1], in [2], in [4], in test [5], in test [6] and in [7] was “inactive” each time. Further, the Potency entry in [8], in test [9], in test [10], in test [11], in test [12] and in [13] was “inactive” in each case. Moreover, the Potency result in test [14], in [15] and in test [20] was “inactive” in each case. For the same molecule, the result in test [3] and in [19] was inactive. Also, the max response in test [16] is -3.72%; in test [17], -0.865%; in [18] it was 20.3% (inactive).

Take `Nc1ccc([N+](=O)[O-])cc1[N+](=O)[O-]`: the Potency result in test [2], in [4], in [5], in test [6], in [7] and in [8] was “inactive” in each case. Further, the Potency result in test [9], in [10], in [11], in test [12], in test [13] and in test [14] was “inactive” in each case. Moreover, the Potency entry in [15] and in test [20] was “inactive” in each case. The call in [3] and in test [19] was inactive. In addition, the max response in [16] is -7.45%.

Turning to `Cc1cc(Cl)ccc1O`, the Potency entry in test [1], in test [2], in test [4], in test [5], in test [6] and in [7] was “inactive” throughout. Besides, the Potency result in [8], in [9], in [10], in [11], in test [12] and in test [13] was “inactive” in each case. Moreover, the Potency result in [14], in test [15] and in [20] was “inactive” each time. Also, the outcome in [3] and in test [19] was inactive. The figures for the max response in [16], in test [17] and in test [18] were -4.59%, -5.47% and -5.53% (inactive), respectively.

As for `Nc1ccc(-c2ccccc2)cc1`, the Potency entry in [1], in test [2], in [5], in test [6], in test [7] and in [8] was “inactive” throughout. The Potency entry in [9], in test [10], in test [11], in test [12], in [13] and in test [14] was “inactive” each time. The Potency result in [15] and in [20] was “inactive” in each case. Moreover, the molecule was called inactive in test [3] and in [19]. Further, the Potency in test [4] was 12.6 µM (active). Moreover, the max response in test [16] was 9.85%; in test [17] it was -4.26%; in [18], -7.2% (inactive).
